Consider 8 molecules from PubChem BioAssay (NCI).

What all share (experiment): NCI-60 one-dose screen, 48 h (100 = growth as untreated, 0 = no growth, -100 = all killed)
What all share (conditions): 10 µM unless noted

Assay [1] deals with NCI-H23 lung.
The test system of assay [2] is NCI-H226 lung.
Assay [3] has as its system NCI-H322M lung.
Assay [4] deals with HOP-62 NSCLC.
For assay [5], the system named is NCI-H460 lung.
Assay [6] relates to HOP-92 NSCLC.
For assay [7], the system named is NCI-H522 lung.
Assay [8] concerns A549/ATCC NSCLC.
For assay [9], the system named is 786-0 renal.
The subject of assay [10] is DU-145 prostate.
The subject of assay [11] is K-562 leukemia.
Assay [12] concerns MALME-3M melanoma.
In assay [13] the test system is MDA-MB-231 breast.
For assay [14], the system named is RXF 393 renal.
In assay [15] the test system is SF-268 CNS.
Assay [16] relates to SF-295 CNS.
Assay [17] deals with SF-539 CNS.
The subject of assay [18] is UACC-257 melanoma.
For assay [19], the system named is M14 melanoma.

This is part of a sample that, as a whole, favours compounds with a hit. Of some 83,000 tested, about 20% had one in any assay.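 Single-concentration screen, 48 h exposure, 96-well plates. Endpoint: percent growth. Below 10 = active.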 A number with no mark means an inactive call. Calls of active or inactive are those of the source.

Turning to `C[C@H]1[C@H](C)CC[C@]2(C(=O)N3CCN(C)CC3)CC[C@]3(C)C(=CC[C@@H]4[C@@]5(C)C/C(=C/c6cccnc6)C(=O)C(C)(C)[C@@H]5CC[C@]43C)[C@H]12`, the growth is -51.2% (active) in assay [1]; -57.2% (active) in [2]; -52.8% (active) in [3]; -95.9% (active) in assay [4]; -65.1% (active) in assay [5]; -81.7% (active) in [6]. For the same molecule, the growth in assay [7] was -79.3% (active); in assay [8] it was -73.7% (active); in [9], -85% (active); in assay [10] it was -81.5% (active); in [11], -46.3% (active); in assay [12], -87.3% (active). Besides, the growth in assay [13] is -80.1% (active); in assay [14], -94.4% (active); in [15], -80.3% (active); in assay [16], -84.6% (active); in assay [17] it was -84.6% (active); in assay [18], -65.3% (active). For the same molecule, in assay [19], the growth was -81.8% (active).
Consider `CSc1nc2sc3cc(Cl)ccc3n2c(=N)c1C#N`, for which the growth in assay [1] was 82.2%; in assay [2] it was 57%; in assay [3], 107%; in assay [4] it was 119%; in assay [5], 92.7%; in assay [6], 77%. The growth is 94.3% in assay [7]; 62.3% in assay [8]; 47.6% in assay [9]; 96.1% in assay [10]; 110% in assay [11]; 40.1% in [12]. Besides, the growth is 72.8% in assay [13]; -0.36% (active) in assay [14]; 47.3% in assay [15]; 26.1% in assay [16]; 70.2% in [17]; 45.7% in [18]. Besides, the growth in assay [19] was 82.4%.
Regarding `CCCCN1CCN(c2ccc3nc(-c4ccc5nc(-c6cc(OC)c(OC)c(OC)c6)[nH]c5c4)[nH]c3c2)CC1`, the growth was 82.9% in assay [1]; 77.6% in assay [2]; 86.4% in assay [3]; 61.4% in assay [4]; 83% in assay [5]; 49.9% in assay [6]. Also, the growth is 52.8% in [7]; 105% in assay [8]; 50.6% in [9]; 91.6% in assay [10]; 30.8% in assay [11]; 21.1% in assay [12]. For the same molecule, the growth in assay [13] is 78.9%; in assay [14], -43.4% (active); in [15], 71.8%; in assay [16], 58.6%; in assay [17], 61.1%; in assay [18], 87.9%. Besides, the growth in assay [19] is 59%.
For `N=C(N)c1ccc(-c2ccc(-c3ccc(Cl)cc3Cl)o2)cc1`, the growth in assay [1] is 3.61% (active); in [2], 93.7%; in assay [3], -53.9% (active); in assay [4] it was -12.1% (active); in assay [5], -65.7% (active); in assay [6], 45.3%. Moreover, the growth in [7] is 1.99% (active); in [8], -46.5% (active); in assay [9] it was -86% (active); in assay [10], -17.9% (active); in assay [11], -12.9% (active); in assay [12], 17.4%. Further, the growth in assay [13] is -69.7% (active); in assay [14], 32.1%; in assay [15], 47.3%; in [16] it was -77.1% (active); in [17] it was -61.7% (active); in assay [18], 90.9%. In addition, the growth in assay [19] was 8.85% (active).
With `CCc1nc2ccccc2[nH]1`, the growth in assay [1] is 104%; in assay [2], 99.7%; in assay [3] it was 110%; in assay [4] it was 105%; in [5] it was 102%; in assay [6], 99.7%. Also, the growth in assay [7] was 103%; in [8], 107%; in [9], 112%; in [10], 125%; in assay [11] it was 102%; in assay [12], 122%. For the same molecule, the growth was 103% in assay [13]; 113% in [14]; 103% in assay [15]; 119% in [16]; 104% in assay [17]; 102% in assay [18]. The growth in assay [19] was 99.8%.
For `CCn1c(Sc2nnc(NC(C)=O)s2)nc2c1c(=O)n(C)c(=O)n2C`, the growth in [1] was 82.2%; in [2], 93.9%; in assay [3] it was 96.5%; in assay [4], 99.4%; in assay [5], 103%; in assay [6], 77.6%. Also, the growth is 93.5% in assay [7]; 98.7% in assay [8]; 99.6% in assay [9]; 99.2% in [10]; 95.6% in assay [11]; 99.1% in [12]. Further, the growth is 96% in assay [13]; 91.2% in assay [14]; 90.8% in assay [15]; 98% in assay [16]; 92.5% in assay [17]; 103% in assay [18]. Besides, the growth in assay [19] is 91.4%.
Turning to `O=C(/C=C/C12c3ccccc3C(c3ccccc31)C1C(=O)N(c3ccccc3)C(=O)C12)c1ccc(Cl)cc1` (configuration not stated), the growth in [1] is 17.2%; in assay [2] it was -10% (active); in assay [3], 35.3%; in [4], 23.5%; in assay [5] it was -17.5% (active); in assay [6], 39.1%. For the same molecule, the growth in [7] is 10.1%; in assay [8], 25.1%; in [9], 8.93% (active); in assay [10], 21.8%; in [11], 18.2%; in [12], -32.7% (active). In addition, the growth is -11.8% (active) in [13]; -71.2% (active) in assay [14]; 43% in [15]; 6.27% (active) in [16]; 0.701% (active) in assay [17]; 20.2% in assay [18]. The growth in assay [19] is 30%.
Take `CNC(=O)c1c(NC(=O)c2ccc(C(C)(C)C)cc2)sc2c1CCC(=O)C2`: the growth in assay [1] is 6.65% (active); in assay [2], -2.45% (active); in [3] it was 35.4%; in assay [4], 17%; in assay [5] it was 1.8% (active); in assay [6] it was -22.3% (active). Further, the growth in [7] was -37% (active); in assay [8], 15.8%; in assay [9] it was 29.3%; in [10], 27.7%; in assay [11], 5.54% (active); in assay [12] it was -12.8% (active). The growth in assay [13] is -20.5% (active); in [14] it was -11.3% (active); in [15], 14%; in assay [16], 2.19% (active); in [17], -51.9% (active); in assay [18], 16.8%. The growth in assay [19] was 3.53% (active).
